In PubChem BioAssay AID1650 (Southern Research Specialized Biocontainment Screening …, 2009):
Entries with a potency or affinity are not part of this list. Unmarked numbers belong to inactive results. How the calls were made is not given here.

Experiment: host cell cytotoxicity of antiviral hits, dose response, cytotoxicity control for West Nile virus antiviral project, secondary assay (AID 1650)
Conditions: Mammalian host cell viability, cytotoxicity counter-screen; series mostly up to 10 µM; viability: at the top concentration

| Compound | viability |
| --- | --- |
| CN(C)CCCN(C(=O)c1ccc(S(=O)(=O)N2CCCc3ccccc32)cc1)c1nc2ccc(F)cc2s1 | 84.6% [at 20 µM] |
| CC(C)(C)n1nnnc1C(c1ccccc1)N1CCc2ccccc2C1 (centres undefined) | 78.3% [at 20 µM] |
| CC(=O)OCC1O[C@@H](O[C@@H]2C[C@H]3C(C)(C)[C@H](OC(C)=O)CC[C@]3(C)[C@H]3CC[C@]45C[C@]4(CC[C@H]5[C@@H](C)C[C@@H](O)[C@H](O)C(C)(C)O)[C@@]32C)[C@H](O)[C@@H](O)[C@@H]1O (some centres undefined) | 93.6% |
| N#Cc1cc(-c2ccc(Cl)cc2)cnc1Sc1ccc(F)cc1 | 83.1% [at 20 µM] |
| Cn1c(CCN2CCCCC2)nc2cc(NC(=O)COc3ccc([N+](=O)[O-])cc3)ccc21 | 81.4% |
| CCN(CC)CCCNc1oc(-c2cccc(Cl)c2)nc1C#N | 78% [at 20 µM] |
| N=C1C(c2nc(-c3ccc(Cl)cc3)cs2)=C(O)CN1CCCN1CCOCC1 | 92.8% |
| O=[N+]([O-])c1nn(-c2ccccc2)n(O)c1=NC1CCN(Cc2ccccc2)CC1 | 83.1% [at 20 µM] |
| Cc1oc(-c2ccccc2Cl)[n+]([O-])c1C | 90.3% [at 20 µM] |
| O=[N+]([O-])c1ccc(COc2ccc(-c3[nH]ncc3-c3ccc(Cl)cc3)c(O)c2)cc1 | 82.4% |
| O=C(Nc1cccc(-c2cccc(Cl)c2)c1)C1CCN(CC2CCOC2)CC1 (centres undefined) | 77.2% |
| CN1CCN(CCCN2c3ccccc3Sc3ccc(C(F)(F)F)cc32)CC1 | 74.9% |
| CN(C)CCNS(=O)(=O)c1ccc(N2CCN(c3ccc(F)cc3)CC2)c([N+](=O)[O-])c1 | 79.6% |
| COc1ccc(N=c2oc3ccc(OC)cc3cc2-c2nc3ccccc3[nH]2)cc1 | 80.5% |
| CN(C)CCCN(C(=O)c1ccc2c(c1)OCCO2)c1nc2ccc(Cl)cc2s1 | 70.2% |
| CCN(CC)CCNC(=O)c1sc2ncn(CC(=O)Nc3ccc(C)c(Cl)c3)c(=O)c2c1C | 75.4% [at 20 µM] |
| Cc1cc(C)c(-c2csc(NC(=O)/C=C/c3cccs3)n2)c(C)c1 | 71.9% |
| CCn1cc(CNCc2cn(C)nc2-c2ccc(C3CCCCC3)cc2)cn1 | 80% |
| CCN1CCN(c2cc(C)c3cc(NC(=S)N4CC(C)CC(C)C4)ccc3n2)CC1 (centres undefined) | 79.7% |
| CN1CCCC(n2nc(Cc3ccc(Cl)cc3)c3ccccc3c2=O)CC1 (centres undefined) | 83.8% |

| Compound | viability |
| --- | --- |
| O=C(Nc1ccc(F)c(Cl)c1)Nc1ccc(Cl)cn1 | 83.2% [at 20 µM] |
| CCN1CCN(CCNC(=O)c2ccc(/C=C3\Sc4ccccc4N(Cc4ccccc4F)C3=O)cc2)CC1 | 88.9% |
| N#Cc1c(N)nc2c3c(sc(=N)c2c1N)NC(=O)CC3c1ccccc1Cl (centres undefined) | 93.5% |
| CCN(CCCNC(=O)c1cc2c(-c3cccc(OC)c3)nn(C)c2s1)Cc1ccccc1 | 74.6% [at 20 µM] |
| CCOC(=O)c1[nH]c2ccccc2c1NC(=O)CC(C)(C)C | 83.8% |
| CN(C)CCNC=C(C(=O)Nc1ccc(Cl)cc1Cl)C(=O)Nc1ccc(Cl)cc1Cl | 80.2% [at 20 µM] |
| CCOC(=O)C(=CNc1ccc2c(c1)nnn2-c1ccc(Cl)cc1)C(=O)OCC | 70.6% |
| NS(=O)(=O)c1ccc(NC(=O)c2cc(-c3cc(Cl)ccc3O)n[nH]2)cc1 | 102% |
| O=C(CCN1C(=O)/C(=C/c2ccccc2)SC1=S)NCCc1ccc(O)cc1 | 73.5% |
| COc1ccc(-c2ccc(C#N)c(SCC(=O)Nc3sc4c(c3C#N)CCC4)n2)cc1OC | 70.6% |
| COc1cc(C(=O)/C=C/c2cccnc2)ccc1O | 73.2% |
| CN1CCN(C(=O)CCN2C(=O)/C(=C/c3ccccc3Cl)SC2=S)CC1 | 72.8% |
| CCOC(=O)c1c(CC(C)C)csc1/N=C/C1=C(O)CCCC1=O | 92% [at 20 µM] |
| CN1CCN(c2nc(Nc3cccc(C(F)(F)F)c3)nc(N3CCOCC3)n2)CC1 | 79.1% |
| CN(C)CCN(C)Cc1ccccc1Sc1cccc2ccccc12 | 78.4% |
| Brc1ccc2c(c1)CN1CCCC1=N2 | 81.5% |
| CCOC(=O)c1c(NC(=O)CN(C)C2CCN(C)CC2)sc(C(=O)Nc2ccccc2)c1C | 84.1% [at 20 µM] |
| Cc1ccc(COc2cccc(/C=N/NC(=O)c3nnn(-c4nonc4N)c3C)c2)cc1 | 70.3% [at 20 µM] |
| CCCCCCOC(=O)C(C#N)c1nc2ccccc2nc1N1CCN(C)CC1 (centres undefined) | 76.1% |
